Pf growth 48h: Primary qHTS for delayed death inhibitors of the malarial parasite plastid, 48 hour incubation; AID 504832, 2011; Potency, µM (top dose mostly 28.7 µM), without a hit: at the top dose activity change, negative = inhibition, most hits filed as inhibitors; 310,000 tested, 5.9% active; P. falciparum luciferase growth in erythrocytes, 48 h; further: on the % scale 0 is the no-effect control and ±100 the full control effect
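Luciferase-expressing parasites in RBCs, 2% Hct / 0.1% parasitemia final; RPMI 1640 + 0.5% Albumax; 37 C, 5% CO2, one generation; luminescence read-out, lower signal = inhibition.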
Sm TGR block: qHTS Assay for the Inhibitors of Schistosoma Mansoni Peroxiredoxins | Schistosoma mansoni thioredoxin glutathione reductase (TGR), Q962Y6 | purified TGR, DTNB reduction, TNB absorbance 405 nm | Potency, µM (series often up to 114 µM), for the others: at the highest dose activity change, negative = inhibition, actives largely listed as inhibitors | 360,000 tested, 3% active; further: on the % scale 0 is the no-effect control and ±100 the full control effect; nearly all actives have a fitted effect of over 60% in size
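TGR 20 nM + NADPH 100 uM (dispensed conc.), cpd preinc 15 min RT; start with NADPH (500 uM addition) then DTNB (15 mM addition). Kinetic TNB absorbance, 405 nm filter. Four-parameter Hill fit across titration.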
AmpC detergent: qHTS Inhibitors of AmpC Beta-Lactamase (assay with detergent); AmpC hydrolysis of nitrocefin, absorbance 480 nm, 0.01% Triton; AID 485294, 2010; Potency, µM (highest dose often 114 µM), inactives show at the top dose activity change, negative = inhibition, most hits filed as inhibitors; 370,000 tested, 0.041% active; P00811;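 further: 0% = no-compound wells and -100% = no-enzyme wells; nearly all actives have a fitted effect of over 25% in size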
Target sequence (P00811 whole entry, looked up): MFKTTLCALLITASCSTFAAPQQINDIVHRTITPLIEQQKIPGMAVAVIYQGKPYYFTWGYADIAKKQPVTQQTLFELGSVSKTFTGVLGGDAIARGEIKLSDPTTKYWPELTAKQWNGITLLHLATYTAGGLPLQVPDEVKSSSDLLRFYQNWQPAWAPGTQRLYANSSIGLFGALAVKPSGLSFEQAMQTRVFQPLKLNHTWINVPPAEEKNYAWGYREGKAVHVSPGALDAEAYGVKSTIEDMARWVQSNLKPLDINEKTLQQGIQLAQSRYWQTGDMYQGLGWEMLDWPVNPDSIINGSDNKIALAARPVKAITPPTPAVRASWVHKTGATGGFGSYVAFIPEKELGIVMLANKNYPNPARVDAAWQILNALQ
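AmpC (5.3 nM in the dispensed reagent) in 20 mM phosphate pH 7.0 with 0.01% (detergent screen) or 0.0001% Triton X-100 was preincubated with compounds for 15 min at room temperature. Nitrocefin was then added from an 800 uM solution, and hydrolysis was followed at 480 nm.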
AmpC inh no detg: qHTS Inhibitors of AmpC Beta-Lactamase (assay without detergent); AID 485341, 2010; P00811; AmpC nitrocefin hydrolysis, absorbance 480 nm, 0.0001% Triton; Potency, µM (series often up to 57.1 µM), for inactives: at the highest dose activity change, negative = inhibition, actives largely listed as inhibitors; 330,000 tested, 0.52% active;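 further: plate controls were no compound for no effect and no enzyme for full effect; nearly all actives have a fitted effect of over 20% in size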
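AmpC (5.3 nM in the dispensed reagent) in 20 mM phosphate pH 7.0 with 0.01% (detergent screen) or 0.0001% Triton X-100 was preincubated with compounds for 15 min at room temperature. Nitrocefin was then added from an 800 uM solution, and hydrolysis was followed at 480 nm.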
Pf growth 96h: Primary qHTS for delayed death inhibitors of the malarial parasite plastid, 96 hour incubation | Potency, µM (highest dose often 28.7 µM), for the others: at the top dose activity change, negative = inhibition, hits mostly inhibitors | P. falciparum luciferase reporter growth, 96 h | 320,000 tested, 6.9% active; further: on the % scale 0 is the no-effect control and ±100 the full control effect
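Erythrocytes infected with luciferase-expressing P. falciparum were dispensed at 2% hematocrit and 0.05% parasitemia (final), then incubated with compounds 96 hours at 37 C in 5% CO2. Luminescence after detection reagent addition reported growth.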
SARS PLpro yeast: qHTS of Yeast-based Assay for SARS-CoV PLP; S. cerevisiae expressing SARS-CoV PLpro, growth rescue; Potency, µM (series often up to 32.9 µM), for inactives: at the top dose activity, positive = growth rescue, usual class: activators; 330,000 tested, 0.19% active; calls by dose curve; further: 0% is about no effect; nearly all actives have a fitted effect of over 55% in size
Starred values were filed as active, the others as inactive; ? = inconclusive; / = no result given; [ ] = dose if it differs, or a comment. Only some compounds are listed: those with a hit (about 12% of all), similar ones and a draw of the others. Unless noted, the call rests on the fitted dose curve; in most records, active means well fitted curve in the direction sought with a large enough effect; inconclusive means small, poorly fitted or top-dose-only effect, or another doubt; inactive means no such curve, though single readings can be large; an effect the other way counts as inactive or inconclusive. Potency means the concentration at half of the fitted maximal effect.

SMILES	Pf growth 48h	Sm TGR block	AmpC detergent	AmpC inh no detg	Pf growth 96h	SARS PLpro yeast
CCCCCCCCOc1ccccc1C(=O)Nc1ccc(C(=O)OCC[N+](C)(CC)CC)cc1	15µM*	/	/	/	1.3µM*	/
CCC(C(=O)Nc1ccc(C)c(C)c1)n1c(=O)c(C(F)(F)F)nc2ccccc21 (centres undefined)	/	15%	3%	/	/	/
COc1ccc(S(=O)(=O)Nc2cccc3c2O[C@H](CN(C)C(=O)Nc2c(C)noc2C)[C@@H](C)CN([C@H](C)CO)C3=O)cc1	/	/	/	38%	/	-46%
Cc1cccc(N=[N+]([O-])c2cccc(C)n2)n1	/	/	/	-5%	/	-4%
O=C1CNC(=S)N1CCCn1ccnc1	-8%	9%	-3%	-30%	?	0%
CCCCN(C)CC(O)Cn1cc(/C=C/C(=O)c2ccc(OCC)cc2)c2ccccc21 (centres undefined)	5.2µM*	3%	4%	116%	?	-1%
O=C(O)c1ccc(-c2ccc(/C=C3\NC(=O)N(Cc4ccc(Cl)cc4)C3=O)o2)cc1Cl	15µM*	/	4%	-35%	-4%	0%
CCN(CC(=O)Nc1c(F)cccc1F)C(=O)c1ccc(N2CCOCC2)c([N+](=O)[O-])c1	14%	45µM*	9%	2%	?	6%
COc1cccc(NC(=O)COC(=O)c2ccccc2F)c1	9%	-6%	-4%	-26%	-14%	-3%
COc1ccc(Cl)cc1NC(=O)COC(=O)CC(C)(C)CC1=NS(=O)(=O)c2ccccc2N1	/	-18%	-6%	/	/	/
Cc1ccccc1Nc1ncnc(N)n1	10%	4%	3%	-21%	-2%	6%
CCOc1cc2c(cc1OCC)C(c1ccccc1)N(c1ccccc1)C(=O)C2 (centres undefined)	?	1%	?	104%	4.1µM*	2%
CCC(=C(c1ccc(OC)cc1)c1ccc(OC)cc1)c1cn(CC(O)CN2CCN(C)CC2)c2ccccc12 (centres undefined)	9.3µM*	-4%	-3%	149%	/	-39%
Cc1cccc(Cn2c(CNS(=O)(=O)c3ccc(C(C)C)cc3)nc3cccnc32)c1	/	3%	2%	/	/	/
C/C(=N/Oc1nc(C)cc(C)n1)c1ccc(F)cc1	38%	21%	-14%	-11%	7%	-2%
CCN(CC(=O)Nc1c(F)cccc1F)C(=O)c1cc([N+](=O)[O-])ccc1N1CCCCC1	?	8%	-9%	-11%	4%	/
CCOC(=O)N1CCN(C(=O)C(=O)Nc2ccc3nc4n(c(=O)c3c2)CCCCC4)CC1	/	-31%	-7%	0%	-32%	-2%
O=C(c1ccc(CS(=O)(=O)c2ccccc2)o1)N1CCC2(CC1)OCCO2	18%	22µM*	-12%	-2%	-4%	11%
COC(=O)C1=C(C)NC(=O)NC1c1ccc(-c2ccccc2Cl)o1 (centres undefined)	-3%	25µM*	-10%	-25%	3.7µM*	-3%
CCN(CC)S(=O)(=O)c1ccc(C(C)NC(=O)C2CCCN2C(=O)c2cccs2)cc1 (centres undefined)	-2%	0%	6%	-13%	?	-12%
O=S(=O)(CCSc1ccccn1)c1nc2ccccc2s1	?	0.79µM*	3%	-22%	1.7µM*	-26%
CC(=O)OCc1c(C)cc(C)c(/C=C(/C#N)C(N)=O)c1C	10%	/	-7%	3%	-29%	0%
COc1cccc(N2C(=O)C(O)=C(C(C)=O)C2c2ccc(OC)c(OC)c2)c1 (centres undefined)	13µM*	-9%	0%	-4%	?	-2%
CCOC(=O)c1cc(OC(=O)c2ccccc2F)n(-c2ccccc2)n1	/	7%	12%	/	/	/
CC(C)OP(C)(=O)CN1CCN(CP(C)(=O)OC(C)C)CC1 (centres undefined)	8%	4%	?	-5%	0.52µM*	-3%
SMILES	Pf growth 48h	Sm TGR block	AmpC detergent	AmpC inh no detg	Pf growth 96h	SARS PLpro yeast
O=C(CCn1c(=O)oc2ccccc21)N1CCN(C(c2ccccc2)c2ccccc2)CC1	5.9µM*	-1%	-14%	63%	31%	?
C/C(=N\NC(=O)c1cc2ccccc2cc1O)c1ccc(C)o1	?	0%	1%	7.9µM*	4%	-2%
CCCCN(C)C(=O)C1CCCN(S(=O)(=O)c2ccc3c(c2)oc(=O)n3C)C1 (centres undefined)	?	-22%	?	52%	9%	-1%
O=C(NCCc1csc(-c2cccnc2)n1)c1cccc(C(F)(F)F)c1	/	-7%	-6%	/	/	/
O=C(C[n+]1cccc(CNC(=O)c2ccc(OC(F)F)cc2)c1)Nc1ccccc1Cl	13µM*	1%	-8%	15%	?	-12%
CCN(CC)C1CCS(=O)(=O)C1 (centres undefined)	37%	3%	3%	-1%	0.19µM*	1%
O=C(NC(=S)Nc1ccc(CN2CCOCC2)cc1)c1ccc(-c2ccc(Br)cc2)o1	13µM*	?	-5%	-38%	?	1%
COc1ccc(Cl)cc1C(=O)NNC(=O)COC(=O)CCN=C1NS(=O)(=O)c2ccccc21	-2%	-6%	-3%	?	44%	-2%
CS(=O)(=O)N1CCC(C(=O)Nc2cccc(Br)c2)CC1	0%	-29%	-6%	-11%	?	19%
O=C(Nc1ccccc1)c1cc(S(=O)(=O)NCc2ccncc2)ccc1Cl	-6%	-20%	3%	-23%	12µM*	0%
CC1(C)CC(=O)C2=C(C1)NC(SCC(N)=O)=C(C#N)C21CCCCC1	?	5%	4%	-22%	0.17µM*	4%
COc1ccc(NC(=O)CN(C)CC(=O)c2c(C)[nH]c3ccccc23)cc1	?	?	0%	-24%	12µM*	-3%
O=C(c1ccc(CS(=O)(=O)c2ccccc2)o1)N1CCN(c2ncccn2)CC1	/	28µM*	-7%	-3%	-24%	-2%
CCOC(=O)CCNC(=O)CNC(=O)OCc1ccccc1	18%	5%	?	-3%	24%	8%
O=C(NCCCN1CCCC1=O)c1ccc(NS(=O)(=O)c2ccc(F)cc2)cc1	8%	2%	-1%	-27%	?	-3%
O=C(Cc1ccccc1)c1nnc(-c2ccccc2)o1	-1%	14%	3%	-31%	?	-3%
